Results filed as inconclusive are left out. Activity calls are given as the source filed them. The calls were made as follows, unless noted: active = hit-call score of the fitted dose curve at least 0.9, where 1 is the maximum; inconclusive = response in the unintended direction; inactive = score below 0.9.
Experiments:
[1] = TOX21_p53_BLA_p2_viability: Viability Assessment in the Tox21 HCT-116 p53 Agonism Beta-lactamase Assay, Phase 2 (AID 2283591);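 also: compound exposure lasted 16 h at 37 °C; actives lower the ATP signal meaning cytotoxicity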
Summary of the method: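 HCT-116 p53-bla cells (4000/well) rested 5 h at 37C, then received compounds in DMSO (217-fold dilution) for 16 h at 37C, 5% CO2. After the CCF4 read, CellTiter-Glo was added; ATP luminescence was read after 30 min at room temperature.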

[2] = biological target: Cellular tumor antigen p53 (Homo sapiens) (UniProt P04637); experiment: TOX21_p53_BLA_p2_ratio: Tox21 HCT-116 p53 Agonism Beta-lactamase Assay, Ratio, Phase 2 (AID 2283592)
Summary of the method: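 DMSO-normalized, positive-direction endpoint derived from the 460 nm/530 nm FRET ratio in HCT116 p53 beta-lactamase reporter cells exposed 16 h at 37C and loaded with CCF4-AM for 2 h.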

[3] = TOX21_p53_BLA_p3_viability: Viability Assessment in the Tox21 HCT-116 p53 Agonism Beta-lactamase Assay, Phase 3 (AID 2283593);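 also: cells exposed to compound for 16 h before reading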
Summary of the method: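 HCT-116 cells (4000/well) rested 5 h at 37C, then got DMSO compounds by pin tool (217-fold dilution) for 16 h at 37C, 5% CO2. After the bla read, CellTiter-Glo was added and luminescence read at 30 min, room temperature.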

[4] = biological target: Cellular tumor antigen p53 (Homo sapiens) (UniProt P04637); experiment: TOX21_p53_BLA_p3_ratio: Tox21 HCT-116 p53 Agonism Beta-lactamase Assay, Ratio, Phase 3 (AID 2283596)
Summary of the method: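 Cells were seeded at 4000/well, rested 5 h at 37C, then dosed with DMSO compound solutions (217-fold dilution) for 16 h. CCF4-AM substrate was loaded for 2 h at room temperature, and the 460/530 nm emission ratio was fitted for gain of signal versus DMSO.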

[5] = TOX21_p53_BLA_p4_viability: Viability Assessment in the Tox21 HCT-116 p53 Agonism Beta-lactamase Assay, Phase 4 (AID 2283597);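 also: hits lower the luminescence signal meaning cytotoxicity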
Summary of the method: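 In this multiplexed secondary endpoint, HCT116 cells (4000 per well, compound at 5 h, 16 h treatment) received CellTiter-Glo after the beta-lactamase read. Luminescence after 30 min RT reflects ATP, and falling signal marks cytotoxicity.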

[6] = TOX21_p53_BLA_p5_viability: Viability Assessment in the Tox21 HCT-116 p53 Agonism Beta-lactamase Assay, Phase 5 (AID 2283600)
Summary of the method: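 Here cell health was gauged by ATP levels in wells holding 4000 cells, each treated 16 h with DMSO-delivered compounds at 217-fold dilution; reduced luminescence marked toxicity.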

[7] = CCTE_Harrill_HTTr_Viability_MCF7: CCTE's 6-hour Cell Viability Assessment for the High-Throughput Transcriptomics (HTTr) Platform, in MCF-7 cells cultured in DMEM + 10% fetal bovine serum, Harrill Lab (AID 2284010; active = hit-call score of the fitted dose curve at least 0.9, where 1 is the maximum; inactive = score below 0.9)
Summary of the method: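 Propidium iodide exclusion, imaged by high-content analysis, gauged viability after a six-hour exposure across eight concentrations. Cells were MCF-7 grown in DMEM with 10% fetal bovine serum; fits run in both directions against DMSO.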

[8] = CCTE_Harrill_HTTr_Apoptosis_MCF7: CCTE's 6-hour Apoptosis Assessment for the High-Throughput Transcriptomics (HTTr) Platform, in MCF-7 cells cultured in DMEM + 10% fetal bovine serum, Harrill Lab (AID 2284011; active = hit-call score of the fitted dose curve at least 0.9, where 1 is the maximum; inactive = score below 0.9)
Summary of the method: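 Apoptosis in MCF-7 cells grown in DMEM with 10% fetal bovine serum was scored after a six hour exposure by high content imaging of caspase-3/7 activation (CellEvent Caspase 3/7 Green), with DMSO serving as negative control and baseline.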

[9] = CCTE_Harrill_HTTr_CellCount_MCF7: CCTE's Cell Proliferation Assessment for the High-Throughput Transcriptomics (HTTr) Platform, Harrill Lab (AID 2284012);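 also: cells exposed to compound for six hours; intended direction is loss of nuclei count meaning fewer cells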
Summary of the method: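 Cell count from high-content imaging of Hoechst-labeled nuclei serves as viability/growth readout. Chemicals were applied to MCF-7 cells in eight concentrations for six hours, with fitting in both directions relative to DMSO.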

[10] = biological target: Cellular tumor antigen p53 (Homo sapiens) (UniProt P04637); experiment: TOX21_p53_BLA_p4_ratio: Tox21 HCT-116 p53 Agonism Beta-lactamase Assay, Ratio, Phase 4 (AID 2283601)
Summary of the method: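 HCT116 cells carrying an inducible beta-lactamase reporter were plated at 4000 cells/well, rested 5 h, then exposed to compounds in DMSO (217-fold dilution) for 16 h at 37C. CCF4-AM substrate was loaded 2 h at room temperature; 460/530 nm emission ratio scored gain-of-signal versus DMSO.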

[11] = biological target: Cellular tumor antigen p53 (Homo sapiens) (UniProt P04637); experiment: TOX21_p53_BLA_p5_ratio: Tox21 HCT-116 p53 Agonism Beta-lactamase Assay, Ratio, Phase 5 (AID 2283599)
Summary of the method: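 HCT-116 cells carrying a p53-inducible beta-lactamase reporter were seeded at 4000 cells/well and dosed after 5 h with compound in DMSO (217-fold dilution). After 16 h at 37C, CCF4-AM substrate was added for 2 h, and the 460/530 nm emission ratio was scored as gain-of-signal versus DMSO.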

[12] = test system: Brachyury (BRA) Protein Expression, Deisenroth Lab, TBXT (gene 6862); experiment: CCTE_Deisenroth_DEVTOX-GLR_legacy_Bra: (Legacy) CCTE's DevTox GLR-Endo Assay Evaluation of Brachyury (BRA) Protein Expression, Deisenroth Lab (AID 2284329; active = hit-call score of the fitted dose curve at least 0.9, where 1 is the maximum; inactive = score below 0.9)
Summary of the method: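 High-content imaging of fixed RUES2-GLR cells after a 48-hour differentiation with two compound exposures yields percent cells whose Bra signal exceeds pluripotent control median by 5x BMAD; values are baseline-corrected to DMSO.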

[13] = CCTE_Deisenroth_DEVTOX-GLR_legacy_CellCount: (Legacy) Viability Assessment in CCTE's DevTox GLR-Endo Assay, Deisenroth Lab (AID 2284331; active = hit-call score of the fitted dose curve at least 0.9, where 1 is the maximum; inactive = score below 0.9); conditions: actives raise or lower the signal
Summary of the method: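 Human pluripotent RUES2-GLR cells differentiated 48 h with two 24-h-interval exposures, 10-point 1 nM–200 uM series, 0.2% DMSO. Fixed nuclei counted by high-content imaging (5 fields/well); bidirectional fit vs DMSO, n≥4.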

[14] = test system: SRY-box transcription factor 17 (SOX17) Protein Expression, Deisenroth Lab, SOX17 (gene 64321); experiment: CCTE_Deisenroth_DEVTOX-GLR_legacy_Sox17: (Legacy) CCTE's DevTox GLR-Endo Assay Evaluation of SRY-box transcription factor 17 (SOX17) Protein Expression, Deisenroth Lab (AID 2284341; active = hit-call score of the fitted dose curve at least 0.9, where 1 is the maximum; inactive = score below 0.9); conditions: actives raise or lower the signal
Summary of the method: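 RUES2-GLR human pluripotent cells differentiated toward endoderm for 48 h, dosed twice at 24 h intervals (1 nM–200 uM, 10 points). Imaging gives % SOX17+ cells (intensity >5x BMAD above pluripotent control median); bidirectional fit versus 0.2% DMSO.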

[15] = test system: SRY-box transcription factor 2 (SOX2) Protein Expression, Deisenroth Lab, SOX2 (gene 6657); experiment: CCTE_Deisenroth_DEVTOX-GLR_legacy_Sox2: (Legacy) CCTE's DevTox GLR-Endo Assay Evaluation of SRY-box transcription factor 2 (SOX2) Protein Expression, Deisenroth Lab (AID 2284346; active = hit-call score of the fitted dose curve at least 0.9, where 1 is the maximum; inactive = score below 0.9)
Summary of the method: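 Two exposures, 24 h apart, during 48 h defined-media differentiation of seeded RUES2-GLR cells; nuclei-stained cells imaged. Sox2 positivity called at 5x BMAD above endoderm control median, DMSO median subtracted.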

[16] = test system: SRY-box transcription factor 17 (SOX17) Protein Expression, Deisenroth Lab, SOX17 (gene 64321); experiment: CCTE_Deisenroth_DEVTOX-GLR_Endo_SOX17: CCTE's DevTox GLR-Endo Assay Evaluation of SRY-box transcription factor 17 (SOX17) Protein Expression, Deisenroth Lab (AID 2284413; active = hit-call score of the fitted dose curve at least 0.9, where 1 is the maximum; inactive = score below 0.9)
Summary of the method: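 Fluorescent microscopy of a SOX17 reporter in RUES2-GLR pluripotent cells scored endoderm differentiation after 48 h and two 24-h-spaced exposures. Values are percent change in SOX17+ population against 0.2% DMSO, n=4 experimental replicates.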

[17] = test system: Brachyury (BRA) Protein Expression, TBXT (gene 6862); experiment: CCTE_Deisenroth_DEVTOX-GLR_Endo_BRA: CCTE's DevTox GLR-Endo Assay Evaluation of Brachyury (BRA) Protein Expression, Deisenroth Lab (AID 2284417; active = hit-call score of the fitted dose curve at least 0.9, where 1 is the maximum; inactive = score below 0.9)
Summary of the method: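 RUES2-GLR pluripotent cells differentiated 48 h with two chemical exposures 24 h apart, 10-point range 1 nM - 200 uM. Percentage of BRA+ cells per total count by high-content imaging, minus 0.2% DMSO control.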

[18] = CCTE_Deisenroth_DEVTOX-GLR_Endo_CellCount: Viability Assessment in CCTE's DevTox GLR-Endo Assay, Deisenroth Lab (AID 2284420; active = hit-call score of the fitted dose curve at least 0.9, where 1 is the maximum; inactive = score below 0.9)
Summary of the method: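 Measured 48 h after dosing: fluorescent nuclei counted by imaging in human RUES2-GLR cells under defined differentiation media, tested at 1 nM - 200 uM. Values are percent cell-count change relative to 0.2% DMSO.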

[19] = test system: SRY-box transcription factor 2 (SOX2) Protein Expression, Deisenroth Lab, SOX2 (gene 6657); experiment: CCTE_Deisenroth_DEVTOX-GLR_Pluri_SOX2: CCTE's DevTox GLR-Pluri Assay Evaluation of SRY-box transcription factor 2 (SOX2) Protein Expression, Deisenroth Lab (AID 2284428; active = hit-call score of the fitted dose curve at least 0.9, where 1 is the maximum; inactive = score below 0.9)
Summary of the method: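 Percent SOX2+ RUES2-GLR cells, determined by fluorescence microscopy after 48 h and two 24-h-interval chemical exposures spanning 1 nM–200 uM, served as the endpoint. Values are expressed relative to 0.2% DMSO; total cell counts assessed viability.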

[20] = test system: Brachyury (BRA) Protein Expression, Deisenroth Lab, TBXT (gene 6862); experiment: CCTE_Deisenroth_DEVTOX-GLR_Pluri_BRA: CCTE's DevTox GLR-Pluri Assay Evaluation of Brachyury (BRA) Protein Expression, Deisenroth Lab (AID 2284429)
Summary of the method: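 Mesoderm readout after 48 h differentiation of human RUES2-GLR cells, dosed twice (24-h intervals) at 1 nM - 200 uM. BRA+ frequency from fluorescence imaging of fixed, nuclear-stained cells, DMSO-corrected.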

[21] = CCTE_Deisenroth_DEVTOX-GLR_Pluri_CellCount: Viability Assessment in CCTE's DevTox GLR-Pluri Assay Evaluation of Total Cell Counts, Deisenroth Lab (AID 2284430; active = hit-call score of the fitted dose curve at least 0.9, where 1 is the maximum; inactive = score below 0.9)
Summary of the method: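 Cytotoxicity readout: fluorescent nuclei counts by high-content imaging, expressed as percent change relative to 0.2% DMSO. Human RUES2-GLR pluripotent line differentiated 48 h, dosed twice at 24-h intervals across 1 nM - 200 uM (10 points).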

Measured: AC50

Chain of Cellular tumor antigen p53 (Homo sapiens) (P04637 whole entry, looked up): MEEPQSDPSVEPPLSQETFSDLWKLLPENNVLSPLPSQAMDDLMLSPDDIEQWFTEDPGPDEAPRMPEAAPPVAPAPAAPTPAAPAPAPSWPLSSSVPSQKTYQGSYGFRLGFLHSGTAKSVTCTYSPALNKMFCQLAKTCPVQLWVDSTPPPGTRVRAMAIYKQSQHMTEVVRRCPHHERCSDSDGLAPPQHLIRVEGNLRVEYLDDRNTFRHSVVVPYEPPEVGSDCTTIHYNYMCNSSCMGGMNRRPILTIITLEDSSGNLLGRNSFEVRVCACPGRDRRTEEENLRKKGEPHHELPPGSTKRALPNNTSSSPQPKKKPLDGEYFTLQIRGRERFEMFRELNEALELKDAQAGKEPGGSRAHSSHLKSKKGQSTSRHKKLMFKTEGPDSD

N#CCC(=O)O
inactive: [1] | [2] | [3] | [4] | [5] | [6] | [7] | [8] | [9]

O
inactive: [1] | [2] | [3] | [4] | [5] | [10]

OCCSc1ccccc1
inactive: [1] | [2] | [3] | [4] | [5] | [10]

O=C1Nc2ccccc2C1=O
inactive: [1] | [2] | [3] | [4] | [11] | [6]

CC=C1[C@H]2C=C(C)C[C@]1(N)c1ccc(=O)[nH]c1C2
inactive: [1] | [2] | [3] | [4] | [11] | [6]

NC(=O)c1ccc([N+](=O)[O-])cc1
inactive: [1] | [2] | [3] | [4] | [11] | [6]

CN1CC(O)c2cc(N=NC(N)=O)c(O)cc21 (centres undefined)
inactive: [1] | [2] | [3] | [4] | [11] | [6]

CCCNC(C)C(=O)Nc1ccccc1C (centres undefined)
inactive: [1] | [2] | [3] | [4] | [11]

OCC(CBr)(CBr)CBr
inactive: [1] | [2] | [3] | [4] | [5] | [10]

CC(C)(C)C(=O)OCOC(=O)C1N2C(=O)CC2S(=O)(=O)C1(C)C (centres undefined)
inactive: [1] | [2] | [3] | [4] | [5] | [10]

O=C(CCBr)N1CCN(C(=O)CCBr)CC1
inactive: [1] | [2] | [3] | [4] | [11] | [6] | [10]

O=C(CO)[C@@H](O)[C@H](O)[C@H](O)CO
inactive: [1] | [2] | [3] | [4] | [5] | [10]

Clc1ccc2cc3ccccc3cc2c1
inactive: [1] | [2] | [3] | [4] | [11] | [6]

NC(=S)N/N=C/c1cccnc1
inactive: [1] | [2] | [3] | [4] | [5] | [10]

O=C(c1ccc(F)cc1)C1CCN(CCn2c(=O)[nH]c3ccccc3c2=O)CC1
active: [13] 58.8 µM | [14] 39.9 µM | [15] 9.92 µM | [16] 37.9 µM | [17] 70 µM | [18] 58.4 µM | [19] 19.8 µM | [20] 127 µM
not listed: [7] | [8] | [9] | [11]
inactive: all other assays above
